# Compounds without any hit were thinned out: in the full panel of roughly 83,000, 20% have a hit.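 Growth was measured after 48 h exposure to one concentration of compound in 96-well plates. Values under 10 count as active.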 Unmarked numbers belong to inactive results. Calls of active or inactive are those of the source.
# Columns and labels:
# Experiment in all cases: NCI-60 one-dose screen, 48 h (100 = growth as untreated, 0 = no growth, -100 = all killed)
# Details in all cases: 10 µM unless noted
# [1] = system: NCI-H23 lung
# [2] = system: NCI-H226 lung
# [3] = system: NCI-H322M lung
# [4] = system: HOP-62 NSCLC
# [5] = system: NCI-H460 lung
# [6] = system: HOP-92 NSCLC
# [7] = system: NCI-H522 lung
# [8] = system: A549/ATCC NSCLC
# [9] = system: 786-0 renal
# [10] = system: COLO 205 colon
# [11] = system: DU-145 prostate
# [12] = system: K-562 leukemia
# [13] = system: MALME-3M melanoma
# [14] = system: MDA-MB-231 breast
# [15] = system: RXF 393 renal
# [16] = system: SF-268 CNS
# [17] = system: SF-295 CNS
# [18] = system: SF-539 CNS
# [19] = system: UACC-257 melanoma
# [20] = system: M14 melanoma
Compound,growth [1],growth [2],growth [3],growth [4],growth [5],growth [6],growth [7],growth [8],growth [9],growth [10],growth [11],growth [12],growth [13],growth [14],growth [15],growth [16],growth [17],growth [18],growth [19],growth [20]
Cc1nc(NC(=O)N2CCC[C@H]2C(N)=O)sc1-c1ccnc(C(C)(C)C(F)(F)F)c1,57.9%,71%,6.7% (active),49.4%,24%,-4.57% (active),33.6%,21%,59.5%,13.7%,34.1%,80.9%,43.8%,65.3%,25.6%,54.2%,32.8%,28.1%,40%,41.4%
CC(=O)c1c(C)c2cnc(Nc3ccc(N4CCNCC4)cn3)nc2n(C2CCCC2)c1=O,50.9%,52.7%,31.9%,42%,14.1%,66%,-76.7% (active),22.6%,24.9%,18.5%,39.1%,6.83% (active),2.27% (active),36.5%,-0.541% (active),46.7%,70.3%,27.4%,-11.7% (active),29.2%
C=CC(=O)Nc1cc2c(Nc3ccc(F)c(Cl)c3)ncnc2cc1OCCCN1CCOCC1,-54.4% (active),40.2%,-15.2% (active),12.1%,31.2%,-51.7% (active),-74.6% (active),22.9%,2.4% (active),8.89% (active),14.9%,2.24% (active),27.3%,0.732% (active),-53.1% (active),-5.09% (active),53.4%,-24.4% (active),35.1%,-62.3% (active)
O=C1OCC2=C1C(c1cccc(F)c1)c1cc3c(cc1N2CCO)OCCO3 (stereo not given),25.4%,26.2%,45.3%,30.5%,9.42% (active),66.6%,17.1%,18.1%,26.4%,-5.04% (active),14.3%,8.66% (active),46.2%,24.8%,4.45% (active),34.5%,-15.9% (active),-31.7% (active),89%,-9.63% (active)
Cc1cc(Nc2cc(N3CCN(C)CC3)nc(/C=C/c3ccccc3)n2)n[nH]1,22.3%,17.7%,29.5%,-19.7% (active),5.31% (active),-60.5% (active),-12.4% (active),-25% (active),-94.3% (active),-63.2% (active),26.9%,-18.8% (active),-60.6% (active),9.8% (active),-86.6% (active),-26.1% (active),-17% (active),-79.1% (active),-73.4% (active),-76.6% (active)
CN(C)CCn1c(=O)c2c3cc4c(cc3n(CCN(C)C)c2c2ccc(Cl)cc21)OCO4,36.9%,55%,49.1%,26.3%,12.7%,65.9%,44.5%,31.7%,61.1%,27%,60.6%,-17.8% (active),78.7%,31.6%,57.9%,32%,32.5%,69.9%,71.6%,50.5%
CNC(=O)c1cnc(C)nc1-c1cc(C(C)(C)C)c(O)c(C(C)(C)C)c1,103%,98.2%,104%,99.9%,108%,74%,83.2%,95.9%,88.9%,105%,99.8%,90.4%,87.5%,87.5%,111%,98%,88.5%,91.9%,100%,94.1%
O=C(NC[C@H](O)CO)c1ccncc1Nc1ccc(I)cc1F,15.9%,50.2%,19.8%,23.7%,53.2%,-25.4% (active),51.6%,32.2%,70.2%,-8.7% (active),63.4%,37.2%,-7.31% (active),29.8%,15.1%,71.3%,67.1%,52.5%,-19.2% (active),3.95% (active)
Cc1cc(C2(c3ccc(O)c(C)c3)OS(=O)(=O)c3ccccc32)ccc1O,101%,97.9%,103%,107%,103%,78.6%,115%,101%,112%,96.3%,122%,104%,91.7%,102%,98.5%,112%,105%,99%,100%,99.9%
COc1ncc(-c2ccc3nccc(-c4ccnnc4)c3c2)cc1NS(=O)(=O)c1ccc(F)cc1F,3.23% (active),-4.7% (active),-31.1% (active),-14.1% (active),5.35% (active),-1.41% (active),-44% (active),-61.6% (active),4.21% (active),-83.2% (active),10.8%,3.76% (active),-34.2% (active),5.98% (active),-58.5% (active),6.46% (active),-27.3% (active),-47.2% (active),-36.2% (active),-7.62% (active)
C[C@@H]1COC(Nc2ccc3ncnc(Nc4ccc(OCc5nccs5)c(Cl)c4)c3c2)=N1,46.8%,17.1%,20.1%,17.5%,57.9%,10.3%,2.8% (active),40.3%,50%,-9.99% (active),36.1%,22.6%,38%,42.8%,49.1%,46.5%,18.9%,65.5%,48.3%,19.5%
COC(=O)[C@H](Cc1ccc(O)cc1)NC(=O)[C@@H](OC)[C@@H]1Cc2cc3cc(OC4CC(OC5CC(O)C(O)C(C)O5)C(O)C(C)O4)c(C)c(O)c3c(O)c2C(=O)[C@H]1OC1CC(OC2CC(OC3CC(C)(O)C(O)C(C)O3)C(O)C(C)O2)C(O)C(C)O1 (stereo not given in full),-38.6% (active),-17.6% (active),11.1%,19.3%,6.99% (active),12.2%,-19.5% (active),4.32% (active),1.98% (active),-22.8% (active),15.8%,7.28% (active),-43% (active),19.5%,-71.5% (active),20.7%,7.09% (active),-27.1% (active),2.42% (active),-20.2% (active)
COC[C@@H](C)n1c(C2CCOCC2)nc2c1C1C=C(OC)C(c3c(C)noc3C)=CC1N=C2 (stereo not given in full),48.5%,65.1%,40.7%,51.5%,59.4%,11.1%,-1.23% (active),42.6%,48.6%,31.9%,65.5%,33.6%,41.2%,25%,55.9%,62.4%,45.4%,34.5%,41.4%,42.4%
Cc1cccc(Cl)c1NC(=O)c1cnc(Nc2cc(N3CCOCC3)cc(N3CCOCC3)c2)s1,73.8%,68.6%,-10.4% (active),4.81% (active),51.2%,-42.1% (active),-9.13% (active),10.7%,17.1%,-4.18% (active),3.54% (active),5.18% (active),61.3%,20.5%,-30% (active),34%,34%,6.88% (active),64.3%,35.9%
NC1(C(=O)N[C@@H](CCO)c2ccc(Cl)cc2)CCN(c2ncnc3[nH]ccc23)CC1,53%,17.3%,55%,33.9%,24.6%,-13.2% (active),44.2%,56.6%,1.31% (active),32.1%,57.2%,76.9%,9.74% (active),73.5%,-42.3% (active),60.9%,-3.48% (active),-54.4% (active),31.7%,46.3%
